Active and inactive are the calls of the source.
What was measured:
[1] = optical density shifts of acrAB sulA E. coli – strain DRC41, OD650, 48 h, E. coli filamentation inducer project, primary screen (AID 1152); conditions: higher = more signal, called active from +8 up or from −8 down;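 note: E. coli MC1000 strain DRC41 lacking acrAB efflux pump and sulA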
[2] = probe aLefty1 binding on compound microarray – biochemical, small-molecule microarray, 635/667 nm fluorescence, primary screen (AID 1153); conditions: higher = more signal;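 note: score merges spot fluorescence with signal-to-noise ratio from the scanned slide images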
[3] = plasmodial surface anion channel blockers, osmotic lysis – cell-based, P. falciparum Indochina, OD700, 1 h, primary screen (AID 1154); conditions: P. falciparum Indochina infected RBC osmotic lysis, higher = more signal, called active from +8 up or from −8 down
[4] = plasmodial surface anion channel blockers, osmotic lysis – cell-based, P. falciparum Indochina, OD700, 2 h, primary screen (AID 1155);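 note: lysis reports solute entry through the parasite surface anion channel PSAC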; conditions: P. falciparum Indochina infected erythrocytes, higher = more signal, called active from +8 up or from −8 down
[5] = changes in parasitized red cell lysis, either direction – P. falciparum Indochina, OD700, 3 h, PSAC antagonist project, primary screen (AID 1156); conditions: P. falciparum-infected erythrocytes, osmotic lysis, higher = more signal, called active from +8 up or from −8 down
[6] = plasmodial surface anion channel blockers, osmotic lysis – cell-based, P. falciparum Indochina, OD700, 18 h, primary screen (AID 1157); conditions: P. falciparum Indochina infected erythrocytes, osmotic lysis OD700, 18 h; higher = more signal, called active from +8 up or from −8 down
[7] = S6 kinase pathway phospho-S6 level changes – cell-based, A549, cytoblot, luminescence, serum-stimulated, primary screen (AID 1158); conditions: 5 h, higher = more signal;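 note: serum-stimulated A549 lung adenocarcinoma cells; signal is phosphorylated S6 detected by cytoblot immunostaining with HRP secondary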
[8] = target: NADPH oxidase 2 (Homo sapiens) (UniProt P04839); test: compounds shifting NOX2 Amplex Red fluorescence – cell-based, HEK293-NOX2, PMA-stimulated, NOX inhibitor project, primary screen (AID 1159); conditions: 45 min, higher = more signal, called active from +8 up or from −8 down; note: test concentration not given here
[9] = target: NADPH oxidase 4 (Homo sapiens) (UniProt Q9NPH5); test: compounds shifting NOX4 Amplex Red fluorescence – cell-based, HEK293-NOX4, tetracycline-induced, NOX inhibitor project, primary screen (AID 1160); conditions: HEK293-NOX4, Amplex Red H2O2 fluorescence, 45 min; higher = more signal, called active from +8 up or from −8 down
[10] = target: NADPH oxidase 5 (Homo sapiens) (UniProt Q96PH1); test: compounds shifting NOX5 Amplex Red fluorescence – cell-based, HEK293-NOX5, NOX inhibitor project, primary screen (AID 1161); conditions: HEK293-NOX5, ionomycin, 45 min, higher = more signal
[11] = compound effects on lung adenocarcinoma cell viability – A549, calcein-AM fluorescence, 48 h, basal, profiling panel (AID 1162); conditions: higher = more signal; note: test concentration not given here
[12] = compound effects on differentiated 3T3-L1 adipocyte viability – cell-based, 3T3-L1 adipocytes, calcein-AM fluorescence, 48 h, basal, profiling panel (AID 1163); conditions: 3T3-L1 adipocytes viability, higher = more signal; note: test concentration not given here
[13] = compound effects on hepatocellular carcinoma cell viability – HepG2, calcein-AM fluorescence, 48 h, basal, profiling panel (AID 1164); conditions: higher = more signal; note: test concentration not given here
[14] = compound effects on multiple myeloma cell viability – MM1S, calcein-AM fluorescence, 48 h, basal, profiling panel (AID 1165); conditions: higher = more signal; note: test concentration not given here
[15] = calcein-AM signal in unstimulated myeloma cells – cell-based, calcein-AM fluorescence, 48 h, PK04 Diversity Set, profiling panel (AID 1166); conditions: RPMI8226 myeloma viability, higher = more signal;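 note: cells grown under basal conditions without added stimulus; test concentration not given here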
[16] = JC-1 mitochondrial signal, unstimulated HepG2 cells – cell-based, JC-1 fluorescence, 24 h, 100 nL compound, profiling panel (AID 1167); conditions: HepG2 mitochondrial potential, higher = more signal; note: test concentration not given here
[17] = JC-1 mitochondrial signal, unstimulated adipocytes – cell-based, JC-1 fluorescence, 3T3-L1 adipocytes, 24 h, 100 nL compound, profiling panel (AID 1168); conditions: JC-1 mitochondrial fluorescence, higher = more signal, called active from +8 up or from −8 down; note: test concentration not given here
[18] = JC-1 mitochondrial signal, unstimulated myeloma cells – cell-based, JC-1 fluorescence, RPMI8226, 24 h, 100 nL compound, profiling panel (AID 1169); conditions: JC-1 mitochondrial potential fluorescence, higher = more signal; note: test concentration not given here
[19] = JC-1 mitochondrial signal, unstimulated MM1S myeloma – cell-based, JC-1 fluorescence, 24 h, 100 nL compound, profiling panel (AID 1170); conditions: MM1S mitochondrial potential, higher = more signal; note: test concentration not given here
[20] = resazurin metabolic signal in A549 cells – cell-based, resazurin fluorescence, 24 h, PK04 Diversity Set, profiling panel (AID 1171); conditions: A549 viability, higher = more signal, called active from +8 up or from −8 down; note: test concentration not given here

Sequence of NADPH oxidase 4 (Homo sapiens) (Q9NPH5 whole entry, looked up): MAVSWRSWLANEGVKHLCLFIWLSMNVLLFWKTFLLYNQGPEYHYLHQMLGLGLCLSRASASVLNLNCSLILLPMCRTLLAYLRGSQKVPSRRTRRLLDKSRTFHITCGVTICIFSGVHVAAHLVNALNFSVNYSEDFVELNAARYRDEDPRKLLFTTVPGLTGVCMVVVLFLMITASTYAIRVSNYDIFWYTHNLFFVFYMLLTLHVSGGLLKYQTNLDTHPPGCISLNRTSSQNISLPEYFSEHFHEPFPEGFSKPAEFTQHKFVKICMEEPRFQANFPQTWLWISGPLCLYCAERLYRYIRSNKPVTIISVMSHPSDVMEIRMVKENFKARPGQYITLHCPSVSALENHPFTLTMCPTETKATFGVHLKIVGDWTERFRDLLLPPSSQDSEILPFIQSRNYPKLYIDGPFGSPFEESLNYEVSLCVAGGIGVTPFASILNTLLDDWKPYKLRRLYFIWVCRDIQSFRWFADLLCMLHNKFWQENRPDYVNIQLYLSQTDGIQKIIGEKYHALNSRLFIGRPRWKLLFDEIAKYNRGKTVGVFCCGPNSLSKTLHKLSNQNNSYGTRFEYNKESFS
Sequence of NADPH oxidase 5 (Homo sapiens) (Q96PH1 whole entry, looked up): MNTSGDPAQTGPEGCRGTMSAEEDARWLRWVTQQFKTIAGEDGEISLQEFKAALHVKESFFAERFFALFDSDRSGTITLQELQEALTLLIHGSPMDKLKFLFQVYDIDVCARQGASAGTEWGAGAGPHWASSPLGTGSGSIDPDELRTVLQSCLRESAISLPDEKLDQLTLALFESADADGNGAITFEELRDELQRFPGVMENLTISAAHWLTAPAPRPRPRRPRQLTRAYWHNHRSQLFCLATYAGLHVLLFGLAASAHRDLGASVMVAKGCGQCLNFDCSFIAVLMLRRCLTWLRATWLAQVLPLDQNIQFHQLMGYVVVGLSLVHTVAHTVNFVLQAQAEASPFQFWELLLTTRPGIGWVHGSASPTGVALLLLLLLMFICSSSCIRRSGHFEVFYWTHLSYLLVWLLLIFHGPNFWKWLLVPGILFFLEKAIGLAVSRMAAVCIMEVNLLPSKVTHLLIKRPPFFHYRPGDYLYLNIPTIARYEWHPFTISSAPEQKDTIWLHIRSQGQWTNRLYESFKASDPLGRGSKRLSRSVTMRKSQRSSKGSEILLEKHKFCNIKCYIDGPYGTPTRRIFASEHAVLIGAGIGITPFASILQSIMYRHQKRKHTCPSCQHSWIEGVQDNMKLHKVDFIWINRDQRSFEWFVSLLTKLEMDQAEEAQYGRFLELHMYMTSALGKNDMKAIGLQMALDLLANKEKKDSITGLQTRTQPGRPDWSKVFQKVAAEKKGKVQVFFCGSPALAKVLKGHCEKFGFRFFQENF
Sequence of NADPH oxidase 2 (Homo sapiens) (P04839 whole entry, looked up): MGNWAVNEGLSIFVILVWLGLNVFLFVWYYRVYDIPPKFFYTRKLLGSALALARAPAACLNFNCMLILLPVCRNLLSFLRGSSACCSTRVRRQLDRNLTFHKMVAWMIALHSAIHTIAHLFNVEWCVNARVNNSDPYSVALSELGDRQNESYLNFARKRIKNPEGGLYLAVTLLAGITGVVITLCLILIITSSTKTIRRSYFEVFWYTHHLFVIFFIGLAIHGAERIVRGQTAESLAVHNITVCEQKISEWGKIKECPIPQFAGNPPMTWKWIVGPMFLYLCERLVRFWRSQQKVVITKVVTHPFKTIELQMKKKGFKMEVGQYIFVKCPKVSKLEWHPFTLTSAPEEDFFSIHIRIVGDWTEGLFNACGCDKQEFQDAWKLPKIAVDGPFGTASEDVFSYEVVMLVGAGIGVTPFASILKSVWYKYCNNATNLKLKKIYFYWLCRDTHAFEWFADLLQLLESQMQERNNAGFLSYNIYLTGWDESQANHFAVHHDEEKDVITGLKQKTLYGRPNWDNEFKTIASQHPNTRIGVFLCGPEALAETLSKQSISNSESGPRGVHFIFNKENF

Compound	z-score [1]	composite z-score [2]	z-score [3]	z-score [4]	z-score [5]	z-score [6]	z-score [7]	z-score [8]	z-score [9]	z-score [10]	z-score [11]	z-score [12]	z-score [13]	z-score [14]	z-score [15]	z-score [16]	z-score [17]	z-score [18]	z-score [19]	z-score [20]
CCCC[C@@H]1C[C@H]1[C@@H](NC(=O)c1ccc(-c2ccccc2)cc1)c1ccc(-c2ccccc2)cc1	-2.4 (inactive)	0.0341	2.15 (inactive)	0.275 (inactive)	1.68 (inactive)	0.446 (inactive)	-0.456	-1.32 (inactive)	-2 (inactive)	-0.619	-1.78	0.441	-0.997	-2.17	-2.33	-0.922	-0.949 (inactive)	0.196	-0.391	0.719 (inactive)
O=C(CCN1CCOCC1)c1cccc(O)c1	-0.202 (inactive)	0.154	0.205 (inactive)	-1.48 (inactive)	-0.582 (inactive)	-1.68 (inactive)	0.4	-2.74 (inactive)	-0.206 (inactive)	1.72	0.867	0.75	-0.891	-3.16	-1.74	0.109	-0.163 (inactive)	-0.0964	-2.97	0.36 (inactive)
CN(C)C(=O)[C@]1(CCC(=O)OC(C)(C)C)N=C(c2ccc(OCCCO)cc2)O[C@@H]1c1ccccc1N=[N+]=[N-]	0.761 (inactive)	1.33	31 (active)	29.8 (active)	1.37 (inactive)	2.34 (inactive)	-0.294	-4.53 (inactive)	-0.32 (inactive)	-1.98	0.0413	0.473	0.333	-0.629	0.0141	2.25	2.52 (inactive)	-0.568	-0.325	1.84 (inactive)
C=CCC(OC(C)=O)[C@@H]1[C@@H](N(Cc2ccc(-c3ccccc3)cc2)C(=O)Cc2ccc(F)cc2)c2cc(OCCCO)ccc2N1C(=O)c1ccc2ccccc2n1 (stereo not given in full)	1.51 (inactive)	0.22	0.879 (inactive)	1.19 (inactive)	-0.385 (inactive)	0.505 (inactive)	0.374	-0.632 (inactive)	0.631 (inactive)	1.95	1.07	0.203	1.14	-2.11	0.246	2.97	0.25 (inactive)	-0.359	1.7	1.37 (inactive)

Reference: PubChem BioAssay
